Methyltransferases: Primary Screen for Target Class Profiling of Small Molecule Inhibitors of Methyltransferases | purified enzyme, MTase-Glo SAH luminescence; active compounds read low | calls only at 40 µM | actives 3.9% (n = 25,000) | AID 1745853, 2022; call rule not given here
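Each enzyme was reacted with SAM and its substrate, with compounds tested once at 40 uM; SAH formed was read by MTase-Glo luminescence.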
Starred values were filed as active, the others as inactive; i = inactive; + = active, no number; ! = a repeat was not active. Shown is part of a subset that was picked to be rich in hits. % is set by controls: 0 for no effect and ±100 for the full control effect.

SMILES | Methyltransferases
Cc1cnc(C(=O)N[C@@H]2CN(C3CCOCC3)C[C@H]2CN(C)C)cn1 | i
CC(C)C(=O)NCC(=O)N1CCC2(CC1)Nc1ccccc1NC2=O | i
CC1CCCC2OC2C(=O)c2c(O)cc(O)cc2CC(=O)O1 (stereo not drawn) | i
CN1C(=O)c2cc(C(=O)NC3CC3)nn2CC1(C)C(=O)NCc1ccccc1 (stereo not drawn) | i
CCNC(=O)[C@@H]1C[C@H](NC(=O)c2ccc(CO)o2)CN1Cc1nccs1 | i
COc1cccc(NC(=O)Cn2c(=O)oc3cc(S(=O)(=O)N4CCCCC4C)ccc32)c1 (stereo not drawn) | +
O=C(NCCc1cccs1)c1nnc(-c2ccc(S(=O)(=O)N3CCCC3)cc2)o1 | i
CSc1ccc2c(c1)C(N1CCN(C)CC1)Cc1ccccc1S2 (stereo not drawn) | +
CCN1c2cc(C(=O)Nc3cccc(F)c3)ccc2C(=O)N2CCCC21 (stereo not drawn) | i
CC1(C(=O)NC2CCCCC2)Cn2nc(-c3ccco3)cc2C(=O)N1Cc1ccc(F)cc1 (stereo not drawn) | i
COc1cccc(CN2C(=O)c3cc4sccc4n3CC2(C)C(=O)NC2CCC(C)CC2)c1 (stereo not drawn) | i
CCC(C)NC(=O)c1ccc2c(=O)n(C(C)C)c3nn(Cc4cccc(F)c4)c(=O)n3c2c1 (stereo not drawn) | i
COc1cccc(OC)c1-c1ccc(C[C@H](NC(=O)c2c(Cl)cccc2Cl)C(=O)O)cc1 | i
Cc1ccc(C)c(N2CCN(C(=O)CCc3nnc4n(CCCOC(C)C)c(=O)c5ccccc5n34)CC2)c1 | i
C=C1C(=O)O[C@@H]2C[C@H](C)[C@@H]3CC(=O)C(C)=C3C[C@H]12 | i
CCOC(=O)c1cc2n(n1)CC(C)(C(=O)NCc1ccccc1)N(Cc1ccc(OC)cc1OC)C2=O (stereo not drawn) | i
Cc1nnc(N2CCC3(CCC(=O)N(CCCN(C)C)C3)CC2)c2ccccc12 | i
C=C1CC/C=C(/CO)C(=O)C[C@@H]2[C@@H]1C[C@@]2(C)COC(C)=O | +
C=C1CCC2C(C)(C)CCC[C@]2(C)[C@H]1C/C=C(\CO)C(=O)C(=O)O (stereo partly drawn) | i
COc1cc(NC(=O)c2ccccn2)ccc1Cl | i
NS(=O)(=O)OC[C@@H]1C[C@@H](n2ccc3c(N[C@H]4CCc5ccccc54)ncnc32)C[C@@H]1O | +
O=C(NCCCc1ccccc1)C1CCC(CNS(=O)(=O)c2cccc3nsnc23)CC1 (stereo not drawn) | i
C=C(C)[C@H]1C[C@@H](O)C(=C)CC[C@@H](O)C(=C)[C@@H](O)C1 | +
O=C(NCCNC(=O)c1cccnc1)c1cccnc1 | i
CNC(C)C(=O)NC(C(=O)N1CCCC1C(=O)Nc1snnc1-c1ccccc1)C1CCCCC1 (stereo not drawn) | i
SMILES | Methyltransferases
COc1ccc(CCNS(=O)(=O)c2ccc3oc(=O)c4ncn(C)c4c3c2)cc1OC | i
Cc1nc(N=Nc2cc(S(=O)(=O)O)c3cc([N+](=O)[O-])cc(S(=O)(=O)O)c3c2)c(COP(=O)(O)O)c(C=O)c1O | +
Nc1nonc1-c1nc2cnccc2n1C1CCCCC1 | +
c1ccc2c(Oc3nc(Nc4ccc(N5CCOCC5)cc4)c4ncn(C5CCCCC5)c4n3)cccc2c1 | +
c1cnc(-c2noc(-c3nc(-c4ccc5c(c4)OCO5)no3)n2)cn1 | i
O=C1CCCCC(C(=O)N2CCOCC2)N1 (stereo not drawn) | i
CC1=CC(=O)C(=C(C)C)CC2C(C)(O)CCC12O (stereo not drawn) | +
C[C@@H]1CC[C@]2(C(=O)O[C@@H]3O[C@H](CO[C@@H]4O[C@H](CO)[C@@H](O)[C@H](O)[C@H]4O)[C@@H](O)[C@H](O)[C@H]3O)CC[C@]3(C)C(=CCC4[C@@]5(C)CC[C@H](O)[C@](C)(C(=O)O)C5CC[C@]43C)[C@@H]2[C@]1(C)O (stereo partly drawn) | i
Cc1cccc(CNC(=O)C2(C)Cn3cnc(C(=O)NC4CCCCC4)c3C(=O)N2C2CC2)c1 (stereo not drawn) | i
COc1ccc(CN2CCc3nc(C(=O)NCCOc4ccccc4)oc3CC2)cn1 | i
COc1ccc(C(=O)N[C@@H]2CCC[C@@H]2C(=O)N2CCSCC2)cc1 | i
O=C(NCCCc1ccccc1)c1cccc(-c2cc(O)c3ncccc3c2)c1 | +
CCOC(=O)c1cc2n(n1)CC(C)(C(=O)NC1CCCCC1)N(c1cccc(Cl)c1C)C2=O (stereo not drawn) | i
CCCCNC(=O)CCc1nnc2n(CCc3ccccc3)c(=O)c3ccccc3n12 | i
Cc1cccc(CN2C(=O)c3ccc(-c4ccccc4)n3CC2(C)C(=O)NC2CCC(C)CC2)c1 (stereo not drawn) | i
COc1cccc(-n2nc(C(=O)O)cc2-c2ccc(C3CCCCC3)c(Cl)c2)c1 | +
CC(C)(Sc1ccc(CCN(CCCCC2CCCCC2)C(=O)NC2CCCCC2)cc1)C(=O)O | +!
Cn1c(=O)c2ccc(C(=O)NC3CCCCC3)cc2n2c(SCc3ccc(Cl)cc3)nnc12 | i
Cc1ccc(Cn2c(=O)c3ccccc3n3c(=O)n(Cc4ccccc4C)nc23)cc1 | i
O=C(C1CCCN1C(=O)c1ccccc1Cl)N1CCC(c2nc3ccncc3[nH]2)CC1 (stereo not drawn) | i
CN(C)c1cc(N2CCCC(NC(=O)C3CCC3)C2)ncn1 (stereo not drawn) | i
CN(C)CCc1c[nH]c2ccc(C[C@H]3COC(=O)N3)cc12 | i
CC(C)NC(=O)Cn1ccc2cc(S(=O)(=O)N3CCCCC3)ccc21 | i
C[C@@H]1O[C@@H](O[C@H]2[C@H](OC(=O)C34CCC(C)(C)CC3C3=CCC5C6(C)CC(O)C(O[C@@H]7O[C@H](CO)[C@@H](O)[C@H](O)[C@H]7O)C(C)(C(=O)O)C6CCC5(C)C3(CO)CC4)O[C@H](C)[C@H](O)[C@@H]2O)[C@H](O)[C@H](O)[C@H]1O[C@@H]1OC[C@@H](O)[C@H](O)[C@H]1O (stereo partly drawn) | +
COc1cccc(C(=O)N2CCCC(COc3ccccc3C(=O)N3CCOCC3)C2)c1 (stereo not drawn) | i
SMILES | Methyltransferases
CC1(C(=O)Nc2ccccc2F)COCc2cnc(Nc3ccccc3)nc21 (stereo not drawn) | i
CC1=C2CC3OC3(C)CCC3OC3(C)CC2OC1=O (stereo not drawn) | i
CN(C)CCC[C@]1(c2ccc(F)cc2)OCc2cc(C#N)ccc21 | +
CCC(C)NC(=O)c1ccc2c(=O)n(C)c3nn(Cc4cccc(Cl)c4)c(=O)n3c2c1 (stereo not drawn) | i
O=C(c1ccccn1)c1cnn2c(-c3ccncc3)ccnc12 | i
Clc1ccc(N2CCN(Cc3c[nH]c4ncccc34)CC2)cc1 | i
COc1ccccc1N1CCN(C(=O)Cn2c(C)cc3nc4n(c(=O)c32)CCCCC4)CC1 | i

Screening results: PubChem BioAssay, National Center for Advancing Translational Sciences (NCATS)
